Whole data set: some 33,000 sequences, median “E-score (-0.5 to 0.5)” near -0.015, cut for the highest 2% near 0.3. The sample as a whole holds a higher share of the highest values than the screen did.
Target: T1, Abf1 (UniProt P14164)
T1 sequence: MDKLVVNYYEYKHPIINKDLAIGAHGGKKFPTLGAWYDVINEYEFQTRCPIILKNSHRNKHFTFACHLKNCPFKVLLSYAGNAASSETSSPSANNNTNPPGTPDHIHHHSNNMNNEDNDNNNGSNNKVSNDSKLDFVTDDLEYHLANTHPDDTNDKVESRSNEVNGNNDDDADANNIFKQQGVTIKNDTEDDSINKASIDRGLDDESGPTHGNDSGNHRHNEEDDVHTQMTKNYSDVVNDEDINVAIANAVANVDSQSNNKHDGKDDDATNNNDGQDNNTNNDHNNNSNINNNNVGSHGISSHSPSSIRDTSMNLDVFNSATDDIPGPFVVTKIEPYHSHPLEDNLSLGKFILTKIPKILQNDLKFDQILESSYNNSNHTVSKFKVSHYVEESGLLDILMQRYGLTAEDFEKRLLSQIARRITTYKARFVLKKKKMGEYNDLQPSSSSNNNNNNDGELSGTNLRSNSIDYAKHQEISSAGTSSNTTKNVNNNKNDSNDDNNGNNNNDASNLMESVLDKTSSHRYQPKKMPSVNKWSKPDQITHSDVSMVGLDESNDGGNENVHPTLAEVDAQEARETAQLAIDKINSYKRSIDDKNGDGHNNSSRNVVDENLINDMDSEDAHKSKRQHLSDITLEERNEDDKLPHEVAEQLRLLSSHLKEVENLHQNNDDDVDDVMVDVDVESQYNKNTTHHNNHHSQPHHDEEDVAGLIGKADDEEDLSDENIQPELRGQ
Assay: PBM E-score (8-mer binding enrichment) (E-score (-0.5 to 0.5)); higher = stronger / more preferred TF binding
Conditions: protein concentration: 200 nM; construct: GST-full length
Experimental: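 Universal 'all 10-mer' protein binding microarrays (Agilent AMADID 015681) probed with GST-tagged S. cerevisiae TFs (full-length or DBD) made by in vitro transcription/translation (PURExpress), about 100-200 nM. Bound TF was detected with fluorescent anti-GST. Each ungapped 8-mer (which stands for itself and its reverse complement) is scored by the PBM enrichment score (E-score), a modified Wilcoxon-Mann-Whitney statistic from -0.5 to +0.5, computed with the Universal PBM Analysis Suite. Scale: above 0.35 generally sequence-specific binding.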

Row | Sequence | PBM E-score
1 | TGACAAAA | 0.304
2 | CCCGGGCC | -0.304
3 | ACGCAGTC | -0.224
4 | CTGACACA | -0.208
5 | GAACTCTC | -0.211
6 | ACGTACGC | 0.114
7 | ACTAAAAG | 0.0434
8 | ACCTGGCC | -0.0752
9 | GATGATGA | 0.223
10 | AGCGAGAT | 0.0588
11 | GTAATAAA | 0.313
12 | TCGTAAGA | 0.154
13 | TAATGAGA | 0.0631
14 | CATTCGCA | -0.1
15 | GCCGTACA | 0.294
16 | CATCATGG | 0.101
17 | CTCTATAC | 0.116
18 | TACCGCGA | -0.111
19 | GCTCACTA | 0.0163
20 | CGCCGTTC | 0.331
21 | CAGACCAA | -0.132
22 | CTGACGTC | 0.137
23 | ACGAAACA | 0.245
24 | CGATCACG | 0.298
25 | GTAGTGAA | 0.0467

Row | Sequence | PBM E-score
26 | GGTAGCTA | -0.16
27 | CGGACGCC | -0.0127
28 | CTTCGTAA | 0.161
29 | ACGACCAC | 0.131
30 | CTAAGTGC | -0.0207
31 | AAATGATT | 0.275
32 | AACACCAC | 0.00166
33 | TCGTACAA | 0.402
34 | CAATACTG | -0.239
35 | AAAATGAC | 0.297
36 | CCCGTGCG | 0.054
37 | CTGATAAA | 0.112
38 | AACTAATA | 0.306
39 | AGTAACGG | 0.0792
40 | CTCTGTGA | -0.118
41 | CGCCGCGA | 0.0127
42 | AGCGTTTA | -0.153
43 | GATATATA | 0.289
44 | GGTTCGTA | 0.14
45 | GTTCTTCA | 0.117
46 | CCTTAAGC | -0.123
47 | CTGACTAA | 0.0088
48 | TAACGAGA | 0.295
49 | AGTACAAG | 0.0462
50 | GCCGTAAC | 0.211

Row | Sequence | PBM E-score
51 | AATCACGG | 0.213
52 | ATACGAAA | 0.349
53 | AACCACAT | 0.182
54 | GATACGGC | 0.199
55 | GGAGTGAC | 0.333
56 | AATTTGCC | -0.136
57 | ATGTCACG | 0.437
58 | CACCACGA | 0.202
59 | TCAGGCGA | 0.0781
60 | ATTCTATC | 0.127
61 | CCCTCGGA | 0.00175
62 | GGTATTGA | 0.00996
63 | CTCGTGCC | -0.0761
64 | CCGCAGTC | -0.165
65 | AAGGTTTC | -0.0855
66 | CTATCATC | 0.151
67 | GACTCATA | -0.0291
68 | GTGAAAAC | 0.138
69 | TCTCGTAA | 0.306
70 | TAGACGAA | 0.338
71 | CACGAAAC | 0.272
72 | ATGATAAA | 0.406
73 | CAGTGAGC | -0.118
74 | CGACAAAA | 0.241
75 | CAAATCGC | -0.0589

Row | Sequence | PBM E-score
76 | CTGGACCC | -0.279
77 | AGGTGATC | 0.276
78 | CTCGTTTA | 0.0984
79 | ATCGCGAT | 0.411
80 | GGCAAAAC | -0.0611
81 | GCACGACC | 0.0772
82 | AACGGAAT | 0.15
83 | CGCGGCGC | -0.00706
84 | CCTCCGTA | 0.116
85 | CGTCGTAA | 0.392
86 | TACAGGGA | -0.19
87 | ATGTGATG | 0.0498
88 | TCGATCGA | -0.141
89 | CGATAAAA | 0.285
90 | AAGAGGAA | -0.0719
91 | ACCGTTGC | 0.0812
92 | TCATGAAA | 0.00026
93 | ACCGTACC | 0.118
94 | TCATCAGA | 0.094
95 | AATACTAA | 0.0807
96 | GCGTGTCA | 0.0814
97 | AACCGGTC | -0.154
98 | CCTGATGA | 0.139
99 | AATCGTAG | 0.197
100 | GTAGCCCA | 0.0106

Row | Sequence | PBM E-score
101 | CCGTCATA | 0.37
102 | ATGTTAAT | -0.0223
103 | AGGCTCTA | -0.247
104 | CTAACCTC | -0.0908
105 | CGTGCACG | 0.419
106 | CACAGTGA | 0.109
107 | CTAGATCA | 0.161
108 | CATACGGA | 0.295
109 | AGCACTAA | 0.154
110 | AAGACGAA | 0.223
111 | AGAATGAG | -0.157
112 | AGGTAGAC | -0.249
113 | AGAATGAC | 0.255
114 | AATAACGC | -0.118
115 | CTAGCTGC | -0.114
116 | ACCCTAGG | -0.07
117 | CATGTCAC | 0.383
118 | ACATCATC | 0.328
119 | GACGGCAA | 0.246
120 | CTCGTGAC | 0.344
121 | CTCCCCAC | -0.0818
122 | ACGAAACT | 0.336
123 | AGTCATTA | 0.037
124 | CATGTCAA | 0.105
125 | CACACGAG | 0.107

Row | Sequence | PBM E-score
126 | CAATGATG | 0.106
127 | CCCACGAA | 0.316
128 | CGTACCAA | 0.353
129 | CTGGCACA | 0.00341
130 | CATTCGCC | 0.0362
131 | CCTATTTC | 0.095
132 | ACGACGGC | 0.164
133 | AGTACGTC | 0.125
134 | AATCATGA | 0.274
135 | ATGATACG | 0.305
136 | AACGTATA | 0.1
137 | TATGACCA | -0.0211
138 | CACCGTAC | 0.385
139 | ATGGAAAA | 0.177
140 | TATGGGCA | -0.0697
141 | GGGTGCTA | -0.118
142 | AAATCACG | 0.284
143 | AATATCAA | 0.0238
144 | CAACAAAC | -0.112
145 | CATATTAG | 0.136
146 | CAACCTAC | -0.122
147 | CCACTGGC | -0.107
148 | GTCATCAC | 0.334
149 | GCTGGTTA | -0.0104
150 | ACATCACG | 0.231

Row | Sequence | PBM E-score
151 | ATCAGGAC | 0.103
152 | CGGCCCGC | -0.121
153 | CCGTTTGC | -0.0132
154 | TCAGTCCA | -0.171
155 | CGGACGAC | 0.343
156 | CCCACAAC | -0.0362
157 | GTCATTAA | 0.385
158 | CCTGATCA | 0.112
159 | ATATATCA | 0.311
160 | ACGAAGGA | 0.0584
161 | ATTTCCGG | 0.0492
162 | GGGTCTAA | -0.112
163 | ACGAAGAA | 0.288
164 | GCACAGCC | -0.204
165 | AGATGGGG | -0.284
166 | AATGACGA | 0.36
167 | GACGTATA | 0.249
168 | AGTGGATA | 0.0619
169 | GAATGTCA | 0.278
170 | GGTCCTGA | -0.0764
171 | GTACGACA | 0.36
172 | AAATCACT | 0.374
173 | ATGTTACG | 0.087

Reference: the supplement of paper PMC3334620
